Test systems include T-47D breast; BT-549 breast; MDA-MB-435 melanoma; SW-620 colon; MCF7 breast; HCT-116 colon; HCC-2998 colon; KM12 colon.
Common to all, as to experiment: NCI-60 one-dose screen, 48 h (100 = growth as untreated, 0 = no growth, -100 = all killed)
What all share (settings): 10 µM unless noted

Structures are written as SMILES. This is part of a sample that, as a whole, favours compounds with a hit. Of some 83,000 tested, about 20% had one in any assay.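 Results are percent growth after 48 hours of single-concentration exposure. 100 means growth as in untreated cells, lower positive values show inhibition; negative values down to -100 show cell death.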 Unmarked numbers belong to inactive results. Activity calls are given as the source filed them. How the source made its calls: active means growth percent below 10; inactive means the rest.

Take `CCN(CC)c1ccc(C(=N)c2ccc(N(CC)CC)cc2)cc1`: the growth with T-47D breast is -27.9% (active); in the experiment on BT-549 breast it was 8.11% (active); in the experiment on MDA-MB-435 melanoma it was -35.2% (active); in the experiment on SW-620 colon it was -21% (active); with MCF7 breast, -18.9% (active); in the experiment with HCT-116 colon, -60.1% (active). The growth in the experiment on HCC-2998 colon was -74.5% (active); in the experiment on KM12 colon, -38.2% (active).

Consider `O=C(NCc1cn(Cc2cccc(Oc3ccccc3)c2)nn1)c1cccnc1Nc1ccc(F)cc1`, for which the growth is 83.1% in the experiment with T-47D breast; 86.6% in the experiment on BT-549 breast; -11.7% (active) in the experiment on MDA-MB-435 melanoma; 44.7% with SW-620 colon; 24% with MCF7 breast; 32.8% in the experiment with HCT-116 colon. In addition, the results for the growth in the experiment on HCC-2998 colon and in the experiment with KM12 colon were 62.7% and 34.4%, respectively.

Regarding `CN1C=CN(Cc2ccc(-c3ccccn3)nc2)[CH-]1.CN1C=CN(Cc2ccc(-c3ccccn3)nc2)[CH-]1.[Au+3]`, the growth was 40.2% with T-47D breast; 31.1% in the experiment with BT-549 breast; 30.6% with MDA-MB-435 melanoma; 36.2% in the experiment with SW-620 colon; 9.07% (active) in the experiment with MCF7 breast; 1.98% (active) in the experiment with HCT-116 colon. In addition, the growth in the experiment on HCC-2998 colon is 25.3%; in the experiment with KM12 colon, 24.9%.

For `C=C(C)[C@@H]1CC[C@]2(C(=O)O)CC[C@]3(C)[C@H](CC[C@@H]4[C@@]5(C)C[C@@H](CC#Cc6ccc(C(F)(F)F)cc6)[C@H](O)C(C)(C)[C@@H]5CC[C@]43C)[C@@H]12`, the growth was 19% in the experiment with T-47D breast; 36.7% with BT-549 breast; -31.8% (active) with MDA-MB-435 melanoma; 15% with SW-620 colon; 8.54% (active) in the experiment on MCF7 breast; 11.4% in the experiment with HCT-116 colon. The results for the growth in the experiment on HCC-2998 colon and in the experiment on KM12 colon were 18.2% and 15.3%, respectively.

Take `COc1ccc2[nH]c(=O)c3c4ccccc4cn3c2c1`: the growth is 44.6% in the experiment on T-47D breast; 37.9% with BT-549 breast; -23.3% (active) in the experiment with MDA-MB-435 melanoma; 13.3% with SW-620 colon; 17.1% in the experiment with MCF7 breast; -28.9% (active) in the experiment with HCT-116 colon. In addition, the growth with HCC-2998 colon was 31.3%; in the experiment on KM12 colon, 10.4%.

`N/C(=N\S(=O)(=O)c1ccccc1)Nc1nc2ccccc2s1`: the growth in the experiment with T-47D breast is 75.9%; in the experiment with BT-549 breast, 95.5%; with MDA-MB-435 melanoma, 101%; in the experiment on SW-620 colon it was 99.6%; in the experiment on MCF7 breast, 90.6%; in the experiment on HCT-116 colon it was 97.5%. Besides, the growth is 107% with HCC-2998 colon and 93% with KM12 colon.

`O=C(O)c1cn(C2CC2)c2cc(N3CCN(C(=O)/C=C/c4ccc(Cl)cc4)CC3)c(F)cc2c1=O`: the growth was 65.5% in the experiment with T-47D breast; 50.1% in the experiment with BT-549 breast; 82.5% in the experiment with MDA-MB-435 melanoma; 102% in the experiment with SW-620 colon; 89% in the experiment with MCF7 breast; 74.8% in the experiment on HCT-116 colon. The growth in the experiment on HCC-2998 colon was 90.4%; in the experiment on KM12 colon it was 82.7%.

Regarding `COc1cc(Nc2ncccc2C(=O)NCc2cn(Cc3cccc(Oc4ccccc4)c3)nn2)cc(OC)c1`, the growth with T-47D breast is 50.3%; in the experiment on BT-549 breast, 43.8%; with MDA-MB-435 melanoma, -15.3% (active); in the experiment on SW-620 colon, 31.4%; in the experiment on MCF7 breast, 18.3%; with HCT-116 colon, 19.5%. In addition, the growth in the experiment on HCC-2998 colon is 55%; with KM12 colon, 16.7%.

For the molecule `O=C(Nc1cccc(-n2cc(-c3ccncc3)c(-c3ccc(Cl)c(O)c3)n2)c1)Nc1cccc(C(F)(F)F)c1`, the growth was 18.5% in the experiment on T-47D breast; 36% in the experiment on BT-549 breast; 15.6% in the experiment with MDA-MB-435 melanoma; 28.5% in the experiment on SW-620 colon; 10.3% in the experiment with MCF7 breast; 9.75% (active) with HCT-116 colon. The growth was 40.1% with HCC-2998 colon and 2.46% (active) in the experiment with KM12 colon.

Turning to `CCOC(=O)NNC(=S)Nc1ccccc1`, the growth with T-47D breast was 113%; in the experiment with BT-549 breast, 103%; in the experiment with MDA-MB-435 melanoma, 94.9%; with SW-620 colon it was 110%; in the experiment on MCF7 breast, 100%; in the experiment with HCT-116 colon, 104%. Further, the growth in the experiment with HCC-2998 colon was 117%; with KM12 colon it was 106%.

Consider `COc1ccc(-c2cn(-c3cccc(C(=O)/C=C/c4cc(OC)c(OC)c(OC)c4)c3)c(=O)[nH]2)cc1OC`, for which the growth was 62.9% in the experiment on T-47D breast; 85% in the experiment with BT-549 breast; 83.2% with MDA-MB-435 melanoma; 94.5% in the experiment with SW-620 colon; 53.3% with MCF7 breast; 63.6% in the experiment with HCT-116 colon. Also, the growth is 103% in the experiment on HCC-2998 colon and 70.9% in the experiment on KM12 colon.

As to `CN(C)c1oc(C2OC2c2ccccc2)nc1C#N` (stereo not drawn), the growth with T-47D breast is 89.5%; in the experiment on BT-549 breast, 95.6%; in the experiment on MDA-MB-435 melanoma it was 101%; in the experiment on SW-620 colon, 94.3%; with MCF7 breast, 90.5%; with HCT-116 colon it was 90.2%. The growth in the experiment on HCC-2998 colon was 97.3%; in the experiment with KM12 colon, 103%.

As for `O=[N+]([O-])c1cccc(-c2nc3sccn3c2-c2ccnc(NCCCNS(=O)(=O)c3ccc(Cl)cc3)n2)c1`, the growth was 6.46% (active) with T-47D breast; 30.2% with BT-549 breast; 33.4% in the experiment with MDA-MB-435 melanoma; 90.1% in the experiment with SW-620 colon; 33.2% with MCF7 breast; 53.3% in the experiment with HCT-116 colon. Also, the growth in the experiment on HCC-2998 colon is 116%; with KM12 colon it was 39.2%.

Regarding `CN1C(=O)N(C)C2C1NN=c1s/c(=C\c3cccnc3)c(=O)n12` (stereo not drawn), the growth was 91.2% in the experiment with T-47D breast; 79.9% in the experiment on BT-549 breast; 8.5% (active) in the experiment on MDA-MB-435 melanoma; 59.1% in the experiment on SW-620 colon; 51.6% with MCF7 breast; 75.9% in the experiment with HCT-116 colon. Further, the figures for the growth in the experiment on HCC-2998 colon and in the experiment on KM12 colon were 92.2% and 53.8%, respectively.

In the case of `CCN(CC)c1ccc(N=O)cc1`, the growth in the experiment on T-47D breast was 44.9%; with BT-549 breast it was 79.7%; in the experiment with MDA-MB-435 melanoma, 66.9%; in the experiment with SW-620 colon, -61.1% (active); with MCF7 breast, 51.8%; in the experiment with HCT-116 colon, 37.9%. Moreover, the growth in the experiment with HCC-2998 colon was 86.5%; with KM12 colon it was 40.3%.

On to `O=C(/C=C/c1ccccc1)c1cccc(O)c1`, for which the growth is 97.9% with T-47D breast; 80.4% with BT-549 breast; 57.1% with MDA-MB-435 melanoma; 65.4% in the experiment with SW-620 colon; 14.9% in the experiment on MCF7 breast; -71.6% (active) in the experiment with HCT-116 colon. The growth in the experiment with HCC-2998 colon was 102%; in the experiment on KM12 colon it was -29.4% (active).

For the origin of these results see PubChem BioAssay (NCI).
